# From PubChem
# The list is not random: actives were taken first. Their share in the collection is about 22%.
# CYP2C9 inh: blockers of cytochrome P450 2C9 activity – biochemical, luminescence, ADME assay, primary screen. P11712. AID 777, 2007. inhibition, % at 5 µM. actives 20% (n = 96,000). CYP2C9 Supersomes, luciferin-H conversion;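 active = blocking of liver enzyme CYP2C9 beyond about 50% at 5 µM, limit read from the data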
# Target sequence (P11712 whole entry, looked up): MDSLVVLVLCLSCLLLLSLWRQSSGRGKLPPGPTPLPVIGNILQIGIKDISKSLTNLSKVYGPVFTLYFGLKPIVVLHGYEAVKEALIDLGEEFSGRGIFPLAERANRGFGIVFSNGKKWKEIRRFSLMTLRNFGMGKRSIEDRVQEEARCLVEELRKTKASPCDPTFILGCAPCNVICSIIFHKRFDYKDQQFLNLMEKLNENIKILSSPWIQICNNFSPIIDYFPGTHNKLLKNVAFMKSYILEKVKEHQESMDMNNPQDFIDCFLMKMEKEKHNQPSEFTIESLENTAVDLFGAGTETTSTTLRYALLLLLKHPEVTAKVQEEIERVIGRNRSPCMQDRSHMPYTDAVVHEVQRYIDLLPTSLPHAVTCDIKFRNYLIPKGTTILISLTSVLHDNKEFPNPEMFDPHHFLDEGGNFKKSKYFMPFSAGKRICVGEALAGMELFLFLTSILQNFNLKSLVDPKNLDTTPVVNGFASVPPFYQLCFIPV
# CYP2C9 act: human CYP2C9 activators, primary screen, biochemical, luminescence | Cytochrome P450 2C9 (Homo sapiens), P11712 | recombinant CYP2C9, luciferin-H conversion; active compounds read high; factor 1 = untreated enzyme, 0 = blocked | activation factor at 5 µM | actives 1.4% (n = 96,000);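 active = activation factor of 2 or more for CYP2C9 at a 5 µM dose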;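 note: 0 = sulfaphenazole-blocked wells and 1 = vehicle-only wells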
# CYP2C19 inh: blockers of cytochrome P450 2C19 activity – biochemical, luminescence, ADME assay, primary screen | actives 21% (n = 96,000) | inhibition, % at 5 µM | CYP2C19 Supersomes, luciferin-H EGE luminescence, 30 min | P33261;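 active = CYP2C19 inhibition above a set limit at 5 µM in the primary screen, cut at about 50% in these data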;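 note: plate controls were negative control wells for no effect and 2.5 mM tranylcypromine positive control for full effect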
# Measles CPE: compounds protecting cells from measles virus cytopathic effect, primary screen, measles RdRp inhibitor project, single point, MLSMR library, absorbance; actives 1.5% (n = 140,000); Measles virus-infected cells, CPE protection; protection (pct of control), % at 4 µM; in the data active = protection mostly above about 24%, no sharp cut-off; inactive = mostly below about 26%
# CYP2C19 act: human CYP2C19 activators, primary screen, biochemical, luminescence. Cytochrome P450 2C19 (Homo sapiens), P33261. recombinant CYP2C19, luciferin-H EGE luminescence; active compounds read high; 0 = fully inhibited enzyme, 1 = untreated enzyme. activation factor at 5 µM. 96,000 tested, under 10 active;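 active = activation factor of at least 2 at 5 µM in the primary screen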;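 note: 0 = wells with 2.5 mM tranylcypromine and 1 = vehicle-only wells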
# Numbers without * were called inactive; · = no result given.
SMILES,CYP2C9 inh,CYP2C9 act,CYP2C19 inh,Measles CPE,CYP2C19 act
Cc1ccc(C(=O)N/C(=C/C=C\c2ccccc2)C(=O)NCc2ccco2)cc1,·,·,·,24,·
CC(C)(C)c1nc2c(C#N)c(-c3ccc(Cl)cc3)ccn2n1,84*,0.2,67*,14,0.3
CCS(=O)(=O)N1CCC(C(=O)NCc2ccccc2OC)CC1,-35,1.3,-6,17,1.1
COc1ccc(N2CCN(C(=O)NC34CC5CC(CC(C5)C3)C4)CC2)cc1,59*,0.4,63*,24,0.4
O=C(CCCN1C(=O)c2ccccc2C1=O)NCC1CCCO1 (centres undefined),-2,1,-3,14,1
COc1ccc(NC(=O)C(C)N2c3cccc4cccc(c34)S2(=O)=O)cc1OC (centres undefined),·,·,·,5,·
N=c1c[n+](N2CCOCC2)[n-]o1,·,·,·,14,·
Cc1cc(C)nc(NC(=O)NS(=O)(=O)N2CCCCCC2)n1,-12,1.1,-7,8,1.1
COC(=O)C1=C(C)NC(C)=C(C(=O)OC)C1c1ccc2ccccc2n1,50*,0.5,77*,5,0.2
Cc1cccc(OCC(=O)Nc2ccc(N3CCN(C(=O)c4ccco4)CC3)cc2)c1,44,0.6,66*,17,0.3
CCOC(=O)c1c(C)[nH]c(C(=O)CSc2ccc(Cl)cc2)c1C,71*,0.3,29,16,0.7
O=C(Nc1ccc(S(=O)(=O)N2CCCC2)cc1)c1ccc(CN2CCc3ccccc3C2)cc1,·,·,·,9,·
C=C(Cl)COc1ccc2c(C)cc(=O)oc2c1,·,·,·,26,·
O=C1c2ccccc2CN1CCSC(=S)N1CCOCC1,·,·,·,9,·
COc1ccc(S(=O)(=O)N2CCN(Cc3c[nH]c4ccccc34)CC2)cc1,-1,1,52*,12,0.5
CC1CCCN(S(=O)(=O)c2ccc(NC(=O)Cn3nnc(-c4ccccc4F)n3)cc2)C1 (centres undefined),99*,0,62*,11,0.4
NS(=O)(=O)c1ccc(N/N=C2/CCCCC2C2CCCCC2)c([N+](=O)[O-])c1 (centres undefined),·,·,·,22,·
CCN(CC)c1ccc(C2=NNC(=O)CC2C)cc1[N+](=O)[O-] (centres undefined),52*,0.5,50,3,0.5
CC1CN(c2nc3c(c(=O)n(Cc4ccc(Cl)c(Cl)c4)c(=O)n3C)n2C)CC(C)O1 (centres undefined),24,0.8,0,14,1
CCOC(=O)c1c(/N=C/c2ccc(O)cc2O)sc2c1CCC2,·,·,·,5,·
Cc1nnc(NC(=O)C2CCCN(c3ncccn3)C2)s1 (centres undefined),4,1,6,1,0.9
OC(CN1c2ccccc2Sc2ccccc21)Cn1nnc2ccccc21 (centres undefined),100*,0,100*,4,0
COc1ccc(N(CC(=O)NC2CCCC2)S(=O)(=O)c2c(C)[nH]c(=O)[nH]c2=O)cc1,43,0.6,5,5,0.9
O=C(COC(=O)Cc1cn2ccsc2n1)NC12CC3CC(CC(C3)C1)C2,34,0.7,59*,25,0.4
Cc1ccccc1-c1coc2cc(O)ccc2c1=O,-147,2.5*,21,7,0.8
SMILES,CYP2C9 inh,CYP2C9 act,CYP2C19 inh,Measles CPE,CYP2C19 act
CCCC(=O)Nc1ccc2nc(SCC(=O)Nc3ccc(N4CCOCC4)c(Cl)c3)sc2c1,69*,0.3,40,0,0.6
CCOC(=O)C1=C(CS(=O)(=O)c2ccccc2)NC(=O)NC1c1ccccc1OCC (centres undefined),17,0.8,30,5,0.7
Cc1ccc2[nH]c(=O)c(C3C(C#N)=C(N)Oc4c3ccc3cccnc43)cc2c1 (centres undefined),62*,0.4,-14,3,1.1
O=C(O)c1cccc(NC(=S)NC(=O)C(c2ccccc2)c2ccccc2)c1,82*,0.2,-4,21,1
C=CCn1c(SCC(=O)c2cc(C)n(CC3CCCO3)c2C)nnc1-c1ccccc1 (centres undefined),8,0.9,73*,7,0.3
O=S(=O)(NCCc1ccccn1)c1ccc(F)c(F)c1,23,0.8,85*,5,0.2
CCCS(=O)(=O)n1nc(-c2ccccc2)cc1N,67*,0.3,93*,14,0.1
COc1cc2c(C(=O)N3CCN(c4ccccc4C)CC3)c(C)oc2cc1Br,72*,0.3,60*,10,0.4
Cn1c(=O)c2c(ncn2CCN(CCO)Cc2ccccc2)n(C)c1=O,-10,1.1,-6,3,1.1
O=C(Cn1c(=O)sc2ccccc21)Nc1ccccc1C(=O)O,85*,0.2,-13,8,1.1
COc1cc(/C=C2\CC/C(=C\c3cc(OC)c(OC)c(OC)c3)C2=O)cc(OC)c1OC,·,·,·,6,·
O=C(NCCC1=CCCCC1)C1COc2ccccc2O1 (centres undefined),58*,0.4,87*,16,0.1
CCCCCC(=O)N/N=C(\C)c1ccccn1,9,0.9,57*,5,0.4
O=C(/C=C(\c1ccc(Cl)cc1)n1cncn1)c1ccc(Cl)cc1,8,0.9,90*,8,0.1
O=C(/C=C/c1cccs1)Nc1nc(-c2ccccc2)cs1,85*,0.2,70*,2,0.3
O=C(COc1ccccc1)NCC(c1cccs1)N1CCOCC1 (centres undefined),·,·,·,38,·
CC(=O)N1CCc2cc(S(=O)(=O)NCCC(=O)NC3CCN(Cc4ccccc4)CC3)ccc21,10,0.9,-2,23,1
CC(C)CN(CCC(=O)O)CC(C)C,22,0.8,-27,7,1.3
COc1cc(C=NCC2OCCc3ccccc32)cc(OC)c1 (centres undefined),·,·,·,8,·
COc1ccc(N(CC(=O)NCc2cccs2)S(=O)(=O)c2c(C)n[nH]c2C)cc1,32,0.7,73*,5,0.3
CCn1c(=O)n(CC(=O)NC2CCCC(C)C2C)c(=O)c2ccccc21 (centres undefined),-5,1.1,29,34,0.7
COc1cc(-c2nn3c(-c4ccccc4)nnc3s2)cc(OC)c1OC,72*,0.3,74*,10,0.3
C=CCN(CC=C)CC(O)Cn1c2ccccc2c2ccccc21 (centres undefined),30,0.7,73*,8,0.3
Cc1onc(-c2c(Cl)cccc2Cl)c1C(=O)N1CCc2ccccc21,85*,0.2,88*,6,0.1
Cn1nc(-c2ccccc2F)c2cc(C(=O)Nc3ccc4c(c3)OCCO4)sc21,81*,0.2,42,8,0.6
CN1/C(=C/C=N/n2cnnc2)C(C)(C)c2ccccc21,36,0.6,92*,3,0.1
COCCn1nnnc1SCC(=O)c1ccccc1,-89,1.9,67*,4,0.3
COc1ccc(-c2nnn(CC(=O)c3ccccc3)n2)cc1OC,-61,1.6,59*,5,0.4
Cc1nc2c(C(=O)NCCC3=CCCCC3)c[nH]n2c(=O)c1Cl,56*,0.4,-8,2,1.1
